Test results reported in PubChem BioAssay (NCATS).
Values without a mark were called inactive. For part of these data: Potency and affinity values are given separately. Calls of active or inactive are those of the source. No rule for the calls is given here.

Conditions: Ebola virus entry assay, green fluorescence channel
For efficacy in this document: 0% is about no effect.

Structure (SMILES)	efficacy
Cc1nc([N+](=O)[O-])cn1-c1ccc([N+](=O)[O-])cc1	-13.8%
NCCNCCNCCNCCN	-17.9%
O=c1[nH]c(=O)n([C@H]2C[C@H](O)[C@@H](CO)O2)cc1I	-7.83%
CCOc1nc2cccc(C(=O)O)c2n1Cc1ccc(-c2ccccc2-c2nn[nH]n2)cc1	27.1%
CC(=O)NC(=O)c1ccccc1O	-28.5%
Cc1ccc(C(=O)C(=O)O)cc1C	-11.1%
COc1ccc(C(=O)c2ccccc2O)c(O)c1	-11.1%
O=c1cc(O)c(Cl)c[nH]1	-17.7%
NCCc1ccn[nH]1	19.8%
Cc1onc(-c2ccccc2)c1-c1ccc(S(N)(=O)=O)cc1	21%
Cc1ccc(C(C)C)c(O)c1	-16.9%
O=C(O)[C@@H]1[C@H]2C[C@H]3c4[nH]c5ccccc5c4CCN3C[C@@H]2CC[C@@H]1O	38.8%
CCC(C)(C)c1ccc(O)cc1	13.1%
O=C(O)Cc1sc(-c2ccccc2)nc1-c1ccc(Cl)cc1	-17.4%
O=C(CCCl)NCc1ccccc1	-26.1%
O=C(O)COc1nn(Cc2ccccc2)c2ccccc12	-8.45%
CCCCOCCOC(=O)c1cccnc1	-26.3%
O=C(CCCl)NCCc1ccccc1	-10.7%
Cc1ccnc(NS(=O)(=O)c2ccc(N)cc2)n1	-24.3%
CCN(CC)CCNC(=O)COc1ccc(OC)cc1	11.4%

Structure (SMILES)	efficacy
O=C1CC[C@H](C(=O)N2CCCCC2)N1	-19.2%
CC(O)CCCCn1c(=O)c2c(ncn2C)n(C)c1=O (configuration not stated)	23.8%
CCCCCCC(=O)CCCCCC/C=C/C[C@@H](O)[C@H](O)[C@@](N)(CO)C(=O)O	-11.6%
Cc1cc2cc3c(C)cc(=O)oc3c(C)c2o1	-24.3%
CCCCCCCCCCC[C@@H](C[C@@H]1OC(=O)[C@H]1CCCCCC)OC(=O)[C@H](CC(C)C)NC=O	-27.6%
O=C(O)CCCCC(=O)O	-12.4%
CC(=O)NCCCCCC(=O)O	-20.5%
CC(=O)Nc1ncc([N+](=O)[O-])s1	20.3%
Cc1c(C(C)C)c(=O)n(-c2ccccc2)n1C	14.2%
CC(C)=CC1C(C(=O)OCN2C(=O)C3=C(CCCC3)C2=O)C1(C)C (configuration not stated)	28%
O=C(O)Cc1ccc(-c2ccccc2)cc1	14.2%
C[C@@H]1O[C@@H](OC[C@H]2O[C@@H](Oc3c(-c4ccc(O)c(O)c4)oc4cc(O)cc(O)c4c3=O)[C@H](O)[C@@H](O)[C@@H]2O)[C@H](O)[C@H](O)[C@H]1O	21.1%
CC(C)NNC(=O)c1ccncc1	-20.5%
CCN(CC)C(=O)c1ccc(O)c(OC)c1	13.1%
CC(=O)N[C@@H](CC(C)C)C(=O)O	-14.4%
CC(=O)C1CCOC1=O (configuration not stated)	6.81%
C[n+]1c2cc(N)ccc2cc2ccc(N)cc21 (tested in a mixture with another compound)	129%
NC(=O)c1cccnc1	-19.3%
CC(=O)Nc1ccccc1	-20.9%

Conditions: Ebola virus entry assay, blue channel fluorescence

Structure (SMILES)	outcome
CC(=O)Nc1ncc([N+](=O)[O-])s1	inactive
O=C(O)Cc1ccc(-c2ccccc2)cc1	inactive
CC(=O)Nc1ccccc1	inactive
